According to PubChem BioAssay AID1851 (National Center for Advancing Translational Sciences (NCATS), 2009):
Out of some 16,000 compounds screened, about 4,000 (25%) were called active. Roughly 26% stayed inconclusive and do not appear here. The call rests on the fitted dose curve; in most records, active means well fitted curve in the direction sought with a large enough effect; inconclusive means small, poorly fitted or top-dose-only effect, or effect the other way; inactive means no such curve, though single readings can be large or run the other way. A selection follows.

Molecular target: Cytochrome P450 2C9 (Homo sapiens) (UniProt P11712)
Experiment: Cytochrome panel assay with activity outcomes
Conditions: recombinant CYP, pro-luciferin dealkylation, luminescence, p450-cyp2c9; series mostly up to 57.1 µM; activity, negative = inhibition: at the top concentration
On the % scale 0 is the no-effect control and ±100 the full control effect.

Sequence of Cytochrome P450 2C9 (Homo sapiens) (P11712 whole entry, looked up): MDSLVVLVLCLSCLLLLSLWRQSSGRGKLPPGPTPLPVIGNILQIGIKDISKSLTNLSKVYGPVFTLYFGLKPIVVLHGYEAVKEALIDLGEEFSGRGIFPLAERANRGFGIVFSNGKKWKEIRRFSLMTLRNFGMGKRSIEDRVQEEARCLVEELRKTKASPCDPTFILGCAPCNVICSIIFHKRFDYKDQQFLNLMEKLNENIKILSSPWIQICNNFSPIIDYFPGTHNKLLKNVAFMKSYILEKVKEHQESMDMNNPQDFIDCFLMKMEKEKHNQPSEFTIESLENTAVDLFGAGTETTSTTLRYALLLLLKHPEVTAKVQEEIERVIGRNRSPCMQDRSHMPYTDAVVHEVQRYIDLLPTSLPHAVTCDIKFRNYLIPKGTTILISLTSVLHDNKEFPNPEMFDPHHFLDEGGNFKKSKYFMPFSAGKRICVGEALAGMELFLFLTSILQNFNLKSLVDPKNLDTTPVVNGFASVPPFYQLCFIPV

activity, negative = inhibition, inactive:
N#Cc1cccc(-c2nccc(-n3ccnc3)n2)c1 5.77% [at 2.29 µM]
Cc1ccc(N2CCN(CCC(=O)O)CC2)cc1 10.3% [at 11.4 µM]
COc1ccc2cc(CCC(C)=O)ccc2c1 -16.9% [at 25.6 µM]
CC(C)CN1CCCC2(CCN(S(=O)(=O)c3ccccc3)CC2)C1 -5.62%
O=C(NCCc1ccccc1)C(=O)NN=C1CCCC1 -22.4%
COc1ccccc1CNc1ncncc1-c1ccccc1C(F)(F)F -18.6% [at 2.29 µM]
CCS(=O)(=O)N1CCC(C(=O)NCCCOC)CC1 -32.5%
COc1cc2nncc(SCc3ccc(Cl)c(Cl)c3)c2cc1OC -3.4% [at 11.4 µM]
NC(=O)CNC(=O)[C@@H]1CC2(CC(c3ccccc3)=NO2)CN1C(=O)c1ccc(Br)cc1 (stereo not given in full) -2.63%
Cc1ccc(S(=O)(=O)NCCSc2nnnn2C)cc1 -21.7%
c1ccc(-c2ccc(N3CC4(CCNCC4)C3)cc2)cc1 -19.5%
O=C(c1ccncc1)N1CCC2(CC1)CN(Cc1cc(C(F)(F)F)cc(C(F)(F)F)c1)C2 -8.19%
CCCCOC(=O)Nc1nc2ccccc2s1 4.29%
CC(C)=CCC/C(C)=C/CO/N=C1/C[C@@H](O)[C@@H](O)[C@@H]2[C@H]3C(=O)N(c4ccc(F)cc4F)C(=O)[C@@H]3CC[C@@H]12 -4.09% [at 11.4 µM]
CS(=O)(=O)Nc1cccc(-c2nc(N3CCNCC3)c3ccccc3n2)c1 -1.92% [at 2.29 µM]
O=C(O)/C=C\C(=O)Nc1ccc2c(c1)-c1ccccc1C2 -10.9% [at 11.4 µM]
COC(=O)N1CCC2(CCN(Cc3cc(C(F)(F)F)cc(C(F)(F)F)c3)CC2)CC1 -4.53%
COc1cccc(Nc2ncc3nc(-c4cccs4)c(=O)n(-c4ccccc4)c3n2)c1 19.2%
COc1ccc2[nH]cc(CCNc3ncnc4ccc(-c5ccccc5CN(C)C)cc34)c2c1 -13.9% [at 2.29 µM]
Cc1sc(NC(=O)/C=C/c2ccc(C(C)C)cc2)c(C#N)c1C 24.1%
C=CCN=C1CC(C)(C)CC(=O)/C1=C(/O)CCC(=O)OC -6.6%
CC(=O)CCCCn1c(=O)c2c(ncn2C)n(C)c1=O -1.76% [at 25.6 µM]
COc1ccc2c(C)cc(N3CCOCC3)nc2c1 11.4%
O=C(CN1CCCCC1)Nc1cccc([N+](=O)[O-])c1 -20.2%
Cc1nc2cnc(N(C)C)nc2n(CCC#N)c1=O 21.7%
CSc1nc(N)c2ncn([C@H]3O[C@H](COP(=O)(O)OP(=O)(O)O)[C@@H](O)[C@@H]3O)c2n1 -4.22%
NC(N)=N/N=C(\c1ccc(Cl)cc1)C1CC1 -1.67% [at 11.4 µM]
CN1CCN(Cc2nc3cccc4c3c([n+]2[O-])-c2ccccc2-4)CC1 -11.8% [at 11.4 µM]
Cc1oncc1C(=O)Nc1ccc(C(F)(F)F)cc1 -29.1% [at 25.6 µM]
COc1cc(C2NC(=O)NC(O)(C(F)(F)F)C2C(=O)c2ccc(Cl)cc2)ccc1O (stereo not given) -18.5%
Cc1cc(N2CCN(C)CC2)n2nc(-c3ccc(Cl)cc3)nc2n1 6.91% [at 11.4 µM]
N#Cc1cccc(-c2nccc(NCc3cccs3)n2)c1 5.43% [at 2.29 µM]
O=C(O)c1cc(=O)[nH]c(SCc2ccccc2)n1 -7.95% [at 11.4 µM]
CC(=O)Nc1ccc2c(c1)OCCO2 -11.3%
Cc1cc(C)c[n+](CC(=O)c2cc3ccccc3oc2=O)c1 1.98%
COc1cccc(Nc2ncc3nc(-c4ccc(Cl)cc4)c(=O)n(CCC#N)c3n2)c1 3.96%
Cc1c(NC(C)C)c(=O)n(-c2ccccc2)n1C -9.77% [at 25.6 µM]
COc1ccccc1CC(=N)N1C[C@@H]2C(=O)CCC(c3ccccc3)(c3ccccc3)[C@@H]2C1 1.86%
COc1ccc(NC(=O)N2CCC3(CC2)CCN(C(=O)c2cccn2C)CC3)cc1 -9.28%

AC50, active:
COc1ccc(-c2nc3cnc(N4CCNCC4)nc3n(C3CC3)c2=O)cc1 7.94 µM
Cc1ccc(Oc2ccccc2/C=C2\SC(=O)N(C)C2=O)cc1 10 µM
CC(C)C(=O)Nc1cc2c(cc1C(=O)c1ccccc1)OCCO2 8.91 µM
COc1ccccc1OCCn1cc(C(=O)c2ccco2)c2ccccc21 0.562 µM
N#C/C(=C\c1ccc(N2CCCC2)c([N+](=O)[O-])c1)c1nc2ccccc2[nH]1 2.51 µM
COc1ccccc1NC(=O)C1=C(C)Nc2nc(-c3ccc(N(C)C)cc3)nn2C1c1ccncc1 (stereo not given) 8.91 µM
CCOC(=O)c1c(NC(=O)CSc2nnc(C)s2)sc2c1CCCCC2 11.2 µM
O=c1ccc(NS(=O)(=O)c2ccccc2)cn1Cc1ccc(Cl)c(Cl)c1 2.51 µM
CCOC(=O)c1c(C)nc2sc3c(=O)n(-c4ccc(OC)cc4)nnc3c2c1-c1ccc(OC)cc1 10 µM
O=C(c1cc(O)c(O)c([N+](=O)[O-])c1)c1ccccc1F 1.26 µM
CCOC(=O)N1CCN(c2nc(-c3cccs3)cc(C(F)(F)F)n2)CC1 1.58 µM
COc1ccc(C(=O)CCN(C)C)c2ccccc12 3.98 µM
O=C1SC(c2ccccc2)=C/C1=C\N1CCCCC1 11.2 µM
C#C[C@]1(O)CC[C@@H]2[C@H]3CCC4=CCCC[C@@H]4[C@@H]3CC[C@@]21C 10 µM
CC(Oc1ccc(-c2ccccc2)c(F)c1)c1ccn(S(=O)(=O)c2ccc(Cl)cc2)n1 (stereo not given) 7.08 µM
COC(=O)c1cc(NS(=O)(=O)c2ccc(N3CCCCC3)c([N+](=O)[O-])c2)cc(C(=O)OC)c1 0.631 µM
CC(=O)c1c(O)c(C)c(-c2ccccc2)n(-c2ccccc2)c1=O 14.1 µM
COc1ccc2[nH]c(-c3ccccc3)c(CCNC(C)=O)c2c1 15.8 µM
COc1cccc(CSc2nnc(C(F)(F)F)n2Cc2ccc(F)cc2)c1 11.2 µM
O=C(CN1CCN(c2ncccn2)CC1)NCCC1=CCCCC1 3.55 µM
COc1ccc(Oc2nc3ccccc3nc2C(F)(F)F)cc1 7.94 µM
